In PubChem BioAssay one finds composite z-score data, which are given here for 35 compounds.

The structures appear in SMILES notation.

In the experiment the test system is Lefty1. Kind of experiment: Lefty1 binders on small-molecule microarrays, primary screen, biochemical, small-molecule microarray, 635/667 nm fluorescence (AID 1139). The conditions noted are these: small-molecule microarray binding, fluorescence 635/667; higher = more signal.
Compound `CO[C@H]1O[C@H](CO)[C@@H](OC(=O)Nc2ccccc2)[C@@H]2OC(=O)[C@H](Cc3ccccc3)C/C=C/C[C@@H](Cc3ccccc3)C(=O)O[C@@H]12` registered a composite z-score of 1.33.

The compound `CCCCC(=C=CC[C@@H](O)c1ccc(OCCO)cc1)C[C@@H](O)c1ccccn1` came in with a composite z-score of 1.47.

Consider `C=CCC(OC(C)=O)[C@@H]1[C@@H](N(Cc2cccc3ccccc23)C(=O)c2ccc(-c3ccccc3)cc2)c2cc(OCCCO)ccc2N1C(=O)c1ccc2ccccc2n1` (stereo not given in full), for which the composite z-score stood at 0.752.

For `COCCOC(=O)N1C(=O)[C@@]2(c3cc(C#CC4(O)CCCCCC4)ccc31)[C@H](c1ccc(OCCO)cc1)N1[C@H](c3ccccc3)[C@H](c3ccccc3)OC(=O)[C@H]1[C@@H]2C(N)=O`, the composite z-score is 1.38.

With `COc1ccc([Si](C)(C)[C@H]2[C@H](CCO)O[C@@]3(C(=O)N(Cc4ccc(N5CCOC5=O)cc4)c4ccccc43)[C@@H]2C)cc1`, the composite z-score turned out to be 0.263.

In turn, `Cc1c(-c2ccc(-c3ccc(Cl)c(Cl)c3)o2)nc(-c2ccccc2)c2c1CO[Si]2(C(C)C)C(C)C` returned a composite z-score of 0.351.

In turn, `O=C1OCCC=C[C@H]2OC34C=CCN(CCN5CCOCC5)C(=O)[C@H]3N(CCCO)C(=O)[C@@H]4C12` (stereo not given in full) had a composite z-score of -0.0933.

Compound `COC(=O)[C@@]1(Cc2ccc(F)cc2)[C@H]2c3cc(C(=O)N(C)C)n(CCO)c3C[C@H]2CN1C(=O)c1ccccc1` had a composite z-score of -0.483.

`CC(C)C[C@H]1NC(=O)[C@@H](C)NC(=O)[C@@]23C(=O)N[C@@H](Cc4ccccc4)C2[C@H](C)[C@@]2(C)O[C@H]2C3/C=C/C/C=C\CNC1=O` (stereo not given in full): the composite z-score came out at 0.754.

Compound `N#Cc1ccc(C(O)C2C=CC3C(=O)N(c4ccccc4)C(=O)C3N2Nc2ccc([N+](=O)[O-])cc2)cc1` (stereo not given) yielded a composite z-score of -0.44.

The compound `CN(C)CCCC[C@@H]1NC(=O)[C@@H]2C[C@H](C(=O)NCc3ccc(F)cc3)[C@H](c3ccc(O)cc3)N2C1=O` returned a composite z-score of 0.748.

Compound `CC(=O)c1ccc(C(O)C2C=CC3C(=O)N(C)C(=O)C3N2NC(=O)OC(C)(C)C)cc1` (stereo not given) came in with a composite z-score of 0.337.

`CO[C@H]1O[C@H](CO)[C@@H](OC(=O)Nc2ccc3c(c2)OCO3)[C@@H]2OC(=O)[C@@H](Cc3ccccc3)C/C=C/C[C@H](Cc3ccccc3)C(=O)O[C@@H]12` had a composite z-score of 0.433.

Take `O=C1NC(=O)C2C1C=CC(C(O)c1cccc(O)c1)N2Nc1ccc(Cl)cc1Cl` (stereo not given): the composite z-score is -0.317.

As for `Cc1ccc(S[C@]2(C(=O)NCCCN(C)C)CC(=O)N(Cc3ccccc3Cl)[C@@H]2c2ccc(CO)cc2I)cc1`, the composite z-score is -0.767.

On to `O=c1cccc(-c2ccccc2C(F)(F)F)o1`, for which the composite z-score was -0.599.

In turn, `COCCOC(=O)N1C(=O)[C@@]2(c3cc(C#CCC(C(=O)OC)C(=O)OC)ccc31)[C@H](c1ccc(OCCO)cc1)N1[C@H](c3ccccc3)[C@H](c3ccccc3)OC(=O)[C@H]1[C@@H]2C(=O)N1CCCCCCC1` displayed a composite z-score of 0.958.

As to `C[C@H]1NC(=O)C([C@@H](C)OCc2ccccc2)NC(=O)[C@@]23C(=O)N[C@@H](Cc4ccccc4)C2[C@H](C)[C@@]2(C)O[C@H]2C3/C=C/C/C=C\CNC1=O` (stereo not given in full), the composite z-score came to 0.459.

In the case of `COCC(=C=CC[C@@H](O)c1cccc(OCCO)c1)C[C@@H](O)COCc1ccccc1`, the composite z-score is -0.058.

Turning to `C=C(CCCC)C(=O)CC[C@H](OC(C)=O)c1ccccc1OCCO`, the composite z-score came out at 1.36.

In turn, `CCC[C@@H]1C=C(C(=O)OCC)[C@H](c2ccccc2)N1S(=O)(=O)c1ccc(C)cc1` returned a composite z-score of 0.565.

On to `COCCOC(=O)N1C(=O)[C@@]2(c3cc(C#CC4(O)CCCCCC4)ccc31)[C@H](C(=O)N1CCc3cc(OC)c(OC)cc3C1)[C@H]1C(=O)O[C@H](c3ccccc3)[C@H](c3ccccc3)N1[C@@H]2c1ccc(O)cc1`, for which the composite z-score came out at 0.594.

On to `Cc1ccc(F)cc1S(=O)(=O)N[C@@H]1CCN(Cc2ccc3c(c2)OCO3)C1`, for which the composite z-score was 0.236.

On to `COCCOC(=O)N1C(=O)[C@@]2(c3cc(C#CC4(O)CCCCCC4)ccc31)[C@H](c1ccc(OCCO)cc1)N1[C@H](c3ccccc3)[C@H](c3ccccc3)OC(=O)[C@H]1[C@@H]2C(=O)N1CCCCCCC1`, for which the composite z-score was 1.16.

`CC(c1ccccc1)C(O)C1C=CC2C(=O)N(c3ccccc3)C(=O)C2N1Nc1ccc(C#N)cc1` (stereo not given) gave a composite z-score of 1.12.

In turn, `COC(=O)C(CC#Cc1ccc2c(c1)[C@]1(C(=O)N2)[C@H](c2ccc(O)cc2)N2[C@H](c3ccccc3)[C@H](c3ccccc3)OC(=O)[C@H]2[C@@H]1C(=O)N1CCc2cc(OC)c(OC)cc2C1)C(=O)OC` had a composite z-score of 1.54.

The compound `C[N+](C)(C)CCCCCCNC(=O)[C@H]1C[C@H]2C(=O)NCC(=O)N2[C@H]1c1cccc(OCCO)c1` showed a composite z-score of 1.6.

`COC(=O)c1c(CC[C@@H](CO)NC(=O)N[C@@H](Cc2ccccc2)Cn2cc(-c3cncn3C)nn2)oc(C(C)=O)c1C(=O)OC` yielded a composite z-score of 0.847.

Compound `O=C1O[C@@H](c2ccccc2)[C@@H](c2ccccc2)N2[C@@H](c3ccc(O)cc3)[C@]3(C(=O)Nc4ccc(C#CC5=CCCCC5)cc43)[C@@H](C(=O)N3CCCCCCC3)[C@H]12` came in with a composite z-score of 1.29.

Take `COC(=O)C1=CC(CCCO)=CC(C2CC2)N(Cc2cccc(OC(F)(F)F)c2)C=C1C(=O)OC` (stereo not given): the composite z-score turned out to be 0.126.

Regarding `COCCOC(=O)N1C(=O)[C@@]2(c3cc(C#CCC(C(=O)OC)C(=O)OC)ccc31)[C@H](C(=O)N1CCCCCCC1)[C@H]1C(=O)O[C@H](c3ccccc3)[C@H](c3ccccc3)N1[C@@H]2c1ccccc1OCCO`, the composite z-score came to 0.884.

As for `COCCOC(=O)N1C(=O)[C@@]2(c3cc(C#CCCO)ccc31)[C@H](c1ccccc1OCCO)N1[C@H](c3ccccc3)[C@H](c3ccccc3)OC(=O)[C@H]1[C@@H]2C(=O)N1CCc2cc(OC)c(OC)cc2C1`, the composite z-score came to 0.786.

For `COC(=O)[C@@H]1N=C(c2ccc(OCCCO)cc2)O[C@@H]1c1ccccc1CN=[N+]=[N-]`, the composite z-score was -0.119.

As to `COC(=O)[C@H](Cc1ccc(O)cc1)N1CC2=CCCC=C[C@@H]2[C@H]1[C@H](O)Cc1ccccc1`, the composite z-score is 0.58.

In the case of `C=CC[C@@]1(C(=O)N(C)C)N=C(c2ccc(OCCCO)cc2)O[C@@H]1c1ccccc1`, the composite z-score is -0.68.
